Data published in the supplement of paper PMC6555819.

Tests used:
Assay in all cases: PBM binding z-score (relative to random genomic background probes); higher = stronger binding; sequences stand for … in GC…GCGATTGACAGCGTAGAATGAAGG
[1] = system: RARb homodimer (NR concentration 270 nM)
Outline: (§1)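 The probes on custom Agilent 4×180K protein-binding microarrays were double-stranded, with 34-nt variable regions bearing direct-repeat seeds, single-nucleotide variants, half-site ablations and random human genomic background sequences. Incubation lasted 1 h with ligand-free nuclear receptor dimers in PBS pH 7.4, 2% milk, 0.02% Triton X-100, 1 mM DTT, 0.2 mg/mL BSA and 0.4 mg/ml salmon testes DNA. Antibodies against each partner (one per run) detected bound dimers, and fluorescence scans were regression-normalized. Binding z-scores take the random background probes as reference.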

[2] = system: RARg:RXRa (NR concentration 270 nM, RXRa partner concentration 90 nM)
Outline: as §1

[3] = system: RARg homodimer (NR concentration 270 nM)
Outline: as §1

[4] = system: RXRa DBDmut IVT, anti-RXR (DBD mutation: RXRa K156A/R161A, NR concentration 90 nM)
Outline: as §1

[5] = system: RXRa homodimer (NR concentration 180 nM)
Outline: as §1

[6] = system: THRa:RXRa (NR concentration 90 nM, RXRa partner concentration 90 nM)
Outline: as §1

[7] = system: THRa homodimer (NR concentration 90 nM)
Outline: as §1

[8] = system: VDR homodimer (NR concentration 270 nM)
Outline: as §1

Sequence	PBM binding z-score [1]	PBM binding z-score [2]	PBM binding z-score [3]	PBM binding z-score [4]	PBM binding z-score [5]	PBM binding z-score [6]	PBM binding z-score [7]	PBM binding z-score [8]
GAGACTGGGGCAAAGCAGGTTACCATAAGGTTGG	1.54	0.842	0.776	-0.396	0.474	3.14	0.644	-0.202
CCTATTAGTTGACCACAAGGGCAACCGAAGCTCG	1.95	1.15	1.01	0.553	0.829	1.23	0.878	1.01
CCTTACGGCTCACGAGGTTATAGCACGACGAGCG	0.414	0.351	0.335	0.229	0.925	1.39	0.522	0.564
AGTCAAAGTTCAGGACGATGTAACGTAAAGCACG	2.88	3.94	4.82	2.83	2.53	1.92	0.0967	1.75
CATACAGGGTCAGCTAGGCCCGAGTAGGGACGGC	3.14	4.41	4.89	1.18	4.55	3.14	0.566	0.91
TCTTGTAGATCAACAGGAAGTTAAGAAAGATCGA	-0.828	-0.328	-0.339	0.508	-0.0187	-0.307	-1.05	-0.551
TCTGCTAGGTCAGTTGGTCACCTAACGAGCTGCC	2.87	2.97	3.79	0.479	1.15	1.88	0.86	-0.466
CTACTAAGGTGAACAAGGTCGTTGATTACTATTC	2.33	2.35	1.64	1.81	2.34	3.61	2.82	2.67
GCTTACGGGTTAAAGGTTATAGCATGAATAGAAT	1.74	3.66	1.37	0.714	6.82	2.8	0.253	0.558
CCTCGGAGGACAACAGGAGGGCAGAGCTGCCAGA	1.42	0.94	2.08	-0.00274	-0.287	0.794	-0.458	-0.448
CAAACTAGGTCACCGGAAGGTAAAAGTCCGCATG	3.46	5.33	5.29	1.61	3.87	3.69	1.84	1.01
AGAATGAGGTTATCAAGATCAGGGAATTGCGGTC	1.07	1.5	1.12	1.46	2.19	2.49	0.835	0.805
AATACAGGGTCATCATAGGCCAGAGTACGCACAG	3.57	5.66	5.42	3.54	6.89	4.39	1.78	3.46
CGTCCAAGGTAAGCAGGTCAGTGAAAGCGACGTG	2.25	1.08	1.44	-0.436	0.485	1.7	0.269	-0.407
ACAGACAGGTGAGCGAAGGTAACTCAGCTGGACG	0.0254	0.199	0.463	-0.651	0.258	1.74	-0.377	-0.771
CTCGAAAGGTCGGTTGAGGTGCGTATACGGATAA	1.76	2.59	2.85	0.676	2.12	3.88	-0.208	0.626
CCAGACAGGTGAAAGGTAAGTCAGTCTGGTACGC	0.843	1.2	0.478	0.066	1.68	0.828	0.0448	0.0335
CGTCCATGGTCAATGCTAGGTCAGTGAAAGCATT	2.59	2.58	1.9	0.0994	0.519	1.9	0.665	-0.0955
CCTTACGGGACACTGACAGGTTATAGCATTTGGA	0.492	0.652	0.903	0.645	0.341	0.178	0.0512	-0.0453
TCTATTAGTTCAAGGGCAACCGACGAGTCCGTTT	2.81	2.08	2.62	2.6	1.58	1.92	1.36	3.41
TCGTATAGGTAAAAGGTGAAAGTCGGTGTGGTAA	2.13	2.13	0.793	1.59	3.14	1.85	0.583	0.462
CCAGACAGGTGAGAAGGTAACACAGCCTCGATTA	1.03	0.858	0.833	0.148	0.73	0.62	0.195	0.124
GATACAGGGTCAGCTAGAGGCCACAGTATGGAAA	3.61	7.06	5.21	0.909	4.27	3.39	0.56	0.844
AGAATGAGGTTATACGTACATCAGGGAAGAAAGT	0.803	1.95	1.32	1.73	2.32	2.13	0.372	1.22
GGAACCAGGGCAAAGTTGATAGCATCTGTCGACG	1.67	1.34	1.41	1.03	1.12	1.18	0.549	0.747
TCTAGTAGTTGAAGGGCAACCGACGAGTCCGTTT	1.29	0.178	0.164	1.02	0.622	0.117	-0.38	0.676
CCTACTGGGCCCAAAAGGTCATTGATGCCGATAA	4.35	4.87	4.11	-0.121	5.65	3.15	0.687	1.84
CCGCGGAGGACAGAAGGTCAGAGCTGTCCGCTTT	3.51	3.69	3.56	0.479	2.27	2.17	-0.127	0.1
CGAACTAGGTCAGCACAGGACAGTGAAGGATGAT	2.69	3.27	4.34	0.563	1.68	3.81	0.48	-0.111
